Bioassay records from PubChem BioAssay.
This is a sample that favours compounds with a hit; in the whole collection about 21% have one here.
Pf growth 48h – Primary qHTS for delayed death inhibitors of the malarial parasite plastid, 48 hour incubation | P. falciparum luciferase growth in erythrocytes, 48 h | Potency, µM (series often up to 28.7 µM), for inactives: at the highest dose activity change, negative = inhibition, usual class: inhibitors | actives 5.9% (n = 310,000); active = well fitted inhibition curve with a large enough effect; inconclusive = small, poorly fitted or top-dose-only effect, or another doubt; inactive = no such curve, though single readings can be large or run the other way; note: potency is the fitted concentration of half-maximal effect; % is set by controls: 0 for no effect and ±100 for the full control effect
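Compounds are pin-transferred into medium, infected erythrocytes (2% hematocrit, 0.1% parasitemia final) are added, and plates sit one parasite generation at 37 C in 5% CO2. Detection reagent is then added and luminescence measured.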
NS1 function inh – qHTS Assay for Inhibitors of Influenza NS1 Protein Function | Potency, µM (highest dose often 46.1 µM), for inactives: at the top dose activity, positive = more growth | actives 0.4% (n = 270,000) | AID 2326, 2010; note: potency is the fitted concentration of half-maximal effect; actives are rising curves; nearly all actives have a fitted effect of over 50% in size
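S. cerevisiae expressing influenza A NS1, grown in glucose, washed, then diluted 1:100 into pH 6.0 -URA galactose medium with 23 nl compound. Growth recovery read as OD600; NS1-free strain serves as control.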
SARS PLP yeast – qHTS of Yeast-based Assay for SARS-CoV PLP; S. cerevisiae expressing SARS-CoV PLpro, growth rescue; Potency, µM (highest dose often 32.9 µM), for inactives: at the highest dose activity, positive = growth rescue, actives largely listed as activators; actives 0.19% (n = 330,000); AID 485353, 2010; note: potency is the fitted concentration of half-maximal effect; 0% is about no effect; nearly all actives have a fitted effect of over 55% in size
Cycloheximide cs – Cycloheximide Counterscreen for Small Molecule Inhibitors of Shiga Toxin. actives 12% (n = 300,000). max response, %. cell reporter, cycloheximide protein synthesis inhibition counterscreen. AID 2314, 2010; in the data active = max response mostly above about 13%, no sharp cut-off; inactive = mostly below about 14%; note: read at 38.3 µM for the half of the compounds with a filed dose; 0% is about no effect
Shiga toxin inh – A qHTS for Small Molecule Inhibitors of Shiga Toxin; Vero cells, Shiga toxin protein synthesis inhibition reporter; inhibition, % at 38.7 µM; actives 9.2% (n = 290,000); AID 2315, 2010; in the data active = inhibition mostly above about 28%, no sharp cut-off; inactive = mostly below about 43%; note: 0% is about no effect
Pf growth 96h – Primary qHTS for delayed death inhibitors of the malarial parasite plastid, 96 hour incubation; P. falciparum luciferase reporter growth, 96 h; Potency, µM (doses to about 28.7 µM), inactives show at the top dose activity change, negative = inhibition, actives largely listed as inhibitors; actives 6.9% (n = 320,000); AID 504834, 2011; active = well fitted inhibition curve with a large enough effect; inconclusive = small, poorly fitted or top-dose-only effect, or another doubt; inactive = no such curve, though single readings can be large or run the other way; note: potency is the fitted concentration of half-maximal effect; % is set by controls: 0 for no effect and ±100 for the full control effect
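Cell-based qHTS: luciferase-tagged P. falciparum in erythrocytes (2% hematocrit, 0.05% parasitemia final) incubated with compounds for 96 hours, 37 C, 5% CO2; luciferase detection reagent then added and luminescence measured.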
* hit, by the source's call; ? = inconclusive; . = no result shown; [ ] = dose if it differs, or a comment. Unless noted, calls come from the whole dose curve.

SMILES	Pf growth 48h	NS1 function inh	SARS PLP yeast	Cycloheximide cs	Shiga toxin inh	Pf growth 96h
O=C(COC(=O)CNC(=O)c1ccccc1)Nc1ccc(S(=O)(=O)N2CCOCC2)cc1	1.7%	.	0.2%	-8.1	-11.1	0.0%
CN(C)Cc1c(C(=O)N/N=C/CCc2ccccc2)nnn1-c1nonc1N	9.3%	4.3%	0.8%	8.1	14.8	2.8%
[N-]=[N+]=N[C@@H]1[C@H](O)[C@H](CO)O[C@@H]1n1cnc2c(N)ncnc21	.	-9.0%	.	.	.	.
O=C(Cn1cnc2ccccc21)N/N=C/c1cccc([N+](=O)[O-])c1	15.0%	-1.4%	-0.5%	1.6	-15.7	10.3%
COc1cccc(NC(=S)NC2CC3CCCC(C2)N3CC(C)C)c1 (stereo not drawn)	-18.5%	-2.5%	-0.4%	0.7	8.9	31.8%
COc1ccc(-n2c(C)nnc2SCC(=O)Nc2ccccc2F)cc1	14.6%	0.7%	0.7%	3.9	-5.1	-8.0%
CCCNC(=O)c1nnsc1Sc1ccc(Cl)cc1	23.3%	.	4.3%	23.5*	87.2*	-6.0%
Cc1[nH]c2ccccc2c1N=Nc1cc(C(=O)O)cc(C(=O)O)c1	22.5%	-4.3%	1.4%	5.4	42.0	52.2%
O=C(c1cccnc1)n1nc(NCc2ccccc2)nc1NCc1ccccc1	53.4%	-41.7%	-0.6%	-2.0	14.9	172.2%
COc1ccc2cc(C=O)n(C)c2c1	14.2%	.	-1.6%	.	.	?
C=CCN1C(=O)/C(=C/c2ccc(OC(C)=O)c(OCC)c2[N+](=O)[O-])SC1=S	9.28µM*	-11.3%	-3.5%	26.8*	103.2*	23.1%
O=c1c2cc(-c3ccccc3)sc2ncn1/N=C/c1ccco1	130.7%	-52.8%	-9.7%	36.8*	83.2	30.7%
CCCCc1nc(N2CCOCC2)c(C#N)c2c1COC(C)(C)C2	6.57µM*	-42.6%	-7.2%	-3.2	-5.6	9.28µM*
CCOC(=O)c1csc(NC(=O)CCSc2ccccc2)n1	1.4%	.	-1.5%	7.2	15.7	?
COc1ccc(C)cc1S(=O)(=O)N(C)CC(=O)N1CCCC1	7.4%	-6.5%	-6.5%	-1.2	.	11.7µM*
COc1ccc(/C=C/C(=O)Nc2ccccc2C(=O)NCC(c2ccc(OC)cc2)N(C)C)cc1 (stereo not drawn)	?	-20.8%	0.1%	10.0	39.5*	?
COC(=O)c1cn(NC(=O)c2cnccn2)c(=O)c2ccccc12	9.28µM*	-139.9%	?	-2.1	-17.2	-10.5%
COc1ccc(C2=NN3C(=O)c4c(ccc(OC)c4OC)C3C2)cc1 (stereo not drawn)	2.62µM*	-23.5%	-8.0%	12.4	-10.1	-15.8%
Cc1nc2cccc(C)n2c(=O)c1Cl	?	-0.7%	4.7%	-2.1	8.5	.
Cc1ccc(-n2nc3ccc(NC(=O)c4ccco4)cc3n2)cc1	.	-10.0%	-20.3%	37.7*	50.9*	0.4%
COc1ccc(C(=O)c2sc(NC(C)C)nc2N)cc1OC	-26.4%	0.2%	12.0%	0.4	-16.1	?
Cc1ccc(S(=O)(=O)N(C)CC(=O)N2CCCCCCC2)cc1	8.8%	.	-3.9%	.	.	?
COc1ccccc1C/C(N)=N/OC(=O)c1cccc([N+](=O)[O-])c1	11.7µM*	1.8%	-34.9%	5.0	46.8	?
COc1ccc(C(=O)NCc2ncccc2C)cc1OC1CCN(C(C)=O)CC1	-4.8%	15.1%	0.0%	-0.4	-10.9	23.5%
CC(=O)N1c2ccc3ccccc3c2C2C=CCC2C1c1ccc(Br)cc1 (stereo not drawn)	5.86µM*	9.9%	-12.1%	8.0	-13.3	45.5%
SMILES	Pf growth 48h	NS1 function inh	SARS PLP yeast	Cycloheximide cs	Shiga toxin inh	Pf growth 96h
CCOC(=O)N1CCN(C(=O)c2ccc3c(=O)n(CCc4ccccc4)c(=S)[nH]c3c2)CC1	?	-16.1%	-3.9%	-1.1	-2.1	8.28µM*
CCC(=O)Nc1ccc(NC(=O)c2cccc3ccccc23)cc1	1.3%	-2.7%	23.9%	-4.1	.	7.9%
CC(C)c1nc(SCC(=O)Nc2ccc(C(=O)O)cc2)c2c3c(sc2n1)CCCC3	10.1%	-4.6%	-18.4%	-5.3	-10.2	-6.3%
CCOC(=O)Cc1csc(NC(=O)c2ccc(C)o2)n1	46.2%	0.2%	0.7%	22.0*	51.8*	-22.5%
COc1ccc(-c2cc(C(=O)OCC(=O)N3CCOCC3)c3ccccc3n2)cc1	.	.	-69.2%	.	.	.
Cc1ccc(S(=O)(=O)N(CC(=O)N2CCCC2)C2CCCCC2)cc1	?	0.8%	1.6%	-2.8	-1.2	11.7µM*
CCCCOc1ccccc1NC(=O)CC1Nc2ccccc2NC1=O (stereo not drawn)	1.65µM*	-58.0%	10.8%	18.2	4.3	-6.4%
c1coc(C2Nc3ccccc3-c3nc4ccccc4n32)c1 (stereo not drawn)	71.7%	-73.7%	-9.2%	31.0*	62.8*	22.9%
O=C(Cc1ccccc1)Nc1ccc(NC(=O)c2ccc(Br)cc2)cc1	-9.1%	-0.9%	-1.1%	-1.5	.	?
CCC(=O)N1CCc2cc(Br)cc(S(=O)(=O)N3CCC(C(=O)NCCCOC(C)C)CC3)c21	2.94µM*	-9.6%	11.1%	6.3	-25.6	?
COc1ccc(-n2nc(C(=O)NCC(=O)N3CCN(c4ccccn4)CC3)c3ccccc3c2=O)cc1Cl	11.8%	.	-5.7%	27.0*	39.6	?
CC(=O)NCCNC(=O)c1cccc(NS(=O)(=O)c2ccc3c(c2)OCCO3)c1	-22.1%	.	-0.7%	.	.	3.2%
COc1ccc(CC(=O)Nc2nc(C)cs2)cc1OC	6.7%	-7.2%	0.3%	-1.1	-13.3	11.7µM*
N#C/C(=C\c1ccccc1)C(=O)OCC(=O)N1CCCC1	9.28µM*	.	2.5%	-8.1	12.4	21.5%
O=C(NCCCCc1ccccc1)C12CN(Cc3ccccc3)CC1C(c1ccc([N+](=O)[O-])cc1)=NO2 (stereo not drawn)	13.1µM*	30.2%	-2.7%	8.9	10.2	?
COc1ccc(NC(=O)N2CCC(C(=O)c3ccc4c(c3)OCCO4)CC2)cc1	?	-10.6%	-3.6%	20.8*	25.0	20.4%
CCc1ccc(NC(=O)C(=O)NCc2ccccn2)cc1	127.3%	3.6%	-0.3%	23.9*	59.7*	35.4%
Cc1ccc(C(=O)C[n+]2ccc3ccccc3c2)cc1	-35.2%	.	-3.6%	22.1*	44.7	-26.8%
Cc1nn(C)cc1CNC(=O)Nc1ccc(Cl)c(Cl)c1	.	-55.7%	0.8%	43.6*	57.6*	-33.0%
CCOC(=O)c1[nH]c(C)c(C(=O)OCC(=O)N(Cc2ccccc2)C(C)C)c1C	?	.	0.4%	.	.	?
Cc1ccc2nc(-c3ccc(NC(=O)CN4CCN(C(=O)c5ccco5)CC4)cc3)sc2c1	2.33µM*	-1.8%	4.9%	42.8*	135.5*	1.47µM*
C/C(N)=C(/C#N)C(=O)COC(=O)c1ccc(OCC2CCCO2)cc1 (stereo not drawn)	29.3%	-14.7%	0.7%	22.2*	50.3*	-2.7%
Cc1ccc(C(C)C)c(OCc2nc(-c3nonc3N)no2)c1	.	-15.3%	-11.8%	28.1*	100.9*	4.65µM*
